Abeta yeast res – restores growth of yeast expressing A-beta42 peptide | Potency, µM (series often up to 46.1 µM), hits mostly activators | AID 1347071 | 0.063% of 410,000 active | yeast expressing A-beta42, growth rescue, OD600, 48 h; response scale: 0% DMSO, 100% iron-clioquinol control; note: nearly all actives have a fitted effect of over 55% in size
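Yeast A-beta toxicity model in growth medium with pinned compounds, 48 h at 30 C; growth read as absorbance at 600 nm. Normalized to FeCl3/clioquinol equimolar mix (positive) and DMSO (negative).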
TDP-43 yeast inh – TDP-43 toxicity inhibition in yeast. TDP-43 expressing yeast growth rescue, BacTiter-Glo, 24 h. Potency, µM (series often up to 46.1 µM), actives largely listed as activators. 1.8% of 410,000 active. AID 652104; note: nearly all actives have a fitted effect of over 50% in size
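Readout is BacTiter-Glo luminescence of cell growth, so inhibitors register as activators. TDP-43-expressing yeast at OD600=0.02 in galactose medium, after raffinose pregrowth to mid-log, were incubated with compound for 24 hr at 30 deg C.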
FUS yeast rescue – FUS proteinopathy suppression in yeast; S. cerevisiae FUS-expressing, growth rescue, OD600, 24 h; Potency, µM (titrated, usually from 76.6 µM), usual class: activators; 0.24% of 390,000 active; AID 1347120; note: nearly all actives have a fitted effect of over 55% in size
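S. cerevisiae expressing FUS from galactose induction served as the toxicity model. Growth after 24hr at 30C, read as absorbance at 600 nm, indicates suppression of toxicity; compounds dosed at several concentrations.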
Mito fusion yeast – mitochondrial division inhibition or fusion activation. S. cerevisiae fusion-defective mutant growth rescue, CellTiterGlo 48 h. Potency, µM (titrated, usually from 46.1 µM), actives largely listed as activators. 0.23% of 320,000 active. AID 485298; note: nearly all actives have a fitted effect of over 45% in size
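S. cerevisiae fusion-defective temperature-sensitive mutants (e.g. fzo1-1, mgm1-5) grown 48 h at 37C in YPEG (ethanol/glycerol non-fermentable) medium with 23 nl compound per well; growth rescue read as CellTiterGlo luminescence.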
aSyn rescue – inhibitors of alpha-synuclein toxicity in yeast; Yeast expressing alpha-synuclein, growth rescue, BacTiter-Glo, 24 h; Potency, µM (titrated, usually from 46.1 µM), usual class: activators; 0.14% of 370,000 active; note: nearly all actives have a fitted effect of over 65% in size
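Rescue of yeast growth: cells expressing toxic alpha-synuclein, induced in galactose at OD600 0.02, incubated with compound 24 h at 30 C. ATP luminescence quantified growth; inhibitors of toxicity appear as activators.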
A number is an active result; [ ] = another dose, or the depositor's remark. Hits are enriched below; roughly 2.2% of the tested compounds scored in any of these assays. Calls come from the whole dose curve; as a rule, active = well fitted curve in the direction sought with a large enough effect; inconclusive = small, poorly fitted or top-dose-only effect, or another doubt; inactive = no such curve, though single readings can be large; an effect the other way counts as inactive or inconclusive.

What do the screens show for `Cc1cccc(Nc2nnc(SCC(=O)c3ccc(Br)s3)s2)c1C`?
Abeta yeast res: inconclusive; TDP-43 yeast inh: 25.1µM; FUS yeast rescue: inactive; Mito fusion yeast: inconclusive; aSyn rescue: inactive

Results for COc1cccc(-c2nnc(NC(=O)c3ccc(Cl)s3)o2)c1 ?
Abeta yeast res: inconclusive; TDP-43 yeast inh: 10µM; FUS yeast rescue: inactive; Mito fusion yeast: 3.55µM; aSyn rescue: inconclusive

How did CC(=O)N1CCc2c(sc3c2c(=O)n(CCc2ccccc2)c(=O)n3Cc2ccc(Cl)cc2)C1 do in these assays?
Abeta yeast res: inactive; TDP-43 yeast inh: 32µM; FUS yeast rescue: inconclusive

What do the screens show for `Cc1ccc(-n2nnnc2-c2cnoc2-c2cccc(F)c2)cc1`?
Abeta yeast res: inactive; TDP-43 yeast inh: 14.1µM; FUS yeast rescue: inactive; Mito fusion yeast: inactive; aSyn rescue: inactive

How did CCCCCCOC(=O)c1ccc(OC(=O)c2cccnc2)cc1 do in these assays?
Abeta yeast res: inactive; TDP-43 yeast inh: inactive; FUS yeast rescue: inactive; Mito fusion yeast: inconclusive; aSyn rescue: inactive

Results for Cc1cccc(Cc2cnc(N3C(=N)SC(C)C3=O)s2)c1 (stereo not drawn) ?
Abeta yeast res: inconclusive; TDP-43 yeast inh: 22µM; FUS yeast rescue: inactive; Mito fusion yeast: inactive; aSyn rescue: 10µM

Results for CCn1cc(C(=O)N2CCN(c3ccc(OC)cc3)CC2)c2cc(OC)c(OC)cc2c1=O ?
Abeta yeast res: inactive; TDP-43 yeast inh: inactive; FUS yeast rescue: inactive; Mito fusion yeast: inactive; aSyn rescue: inactive

What do the screens show for `COCCn1c(SCC(=O)Nc2nc(C)c(Cl)cc2Cl)nc2ccccc21`?
Abeta yeast res: inactive; TDP-43 yeast inh: inactive; FUS yeast rescue: inconclusive; Mito fusion yeast: inactive; aSyn rescue: inactive

Results for Cc1ccc(C2c3c(-c4cc(C)ccc4O)n[nH]c3C(=O)N2Cc2ccco2)cc1 (stereo not drawn) ?
Abeta yeast res: inactive; TDP-43 yeast inh: inconclusive; FUS yeast rescue: inactive

How did O=C(CSc1ccc(-c2ccccn2)nn1)NCc1ccccc1 do in these assays?
Abeta yeast res: inactive; TDP-43 yeast inh: inactive; FUS yeast rescue: inactive; Mito fusion yeast: inactive; aSyn rescue: inactive

How did O=C(O)C1CN(CCCP(=O)(O)O)CCN1 (stereo not drawn) do in these assays?
Mito fusion yeast: inactive; aSyn rescue: inactive

What do the screens show for `COc1ccc(Nc2oc(COc3ccc(Cl)cc3)nc2C#N)cc1`?
Abeta yeast res: inactive; TDP-43 yeast inh: 28µM; FUS yeast rescue: inactive; Mito fusion yeast: inconclusive; aSyn rescue: inactive

Results for Cc1ccc2ccc3cc(C(=O)Nc4ccc(C)c(F)c4)nc3c2[nH]1 ?
Abeta yeast res: inactive; TDP-43 yeast inh: 4µM; FUS yeast rescue: inactive; aSyn rescue: inactive

How did COC(=O)c1ccc(NC(=O)CC2C(=O)N(c3cccc(F)c3)C(=O)N2CC(C)C)cc1 (stereo not drawn) do in these assays?
Abeta yeast res: inactive; TDP-43 yeast inh: inactive; FUS yeast rescue: inactive

What do the screens show for `COc1ccc(-n2c(SCC(=O)Nc3ncc(Cl)cc3Cl)nc3ccccc32)cc1`?
Mito fusion yeast: inactive

What do the screens show for `Cc1ccc(C)c(N2CCN(C(=O)c3ccc4nc(N5CCOCC5)sc4c3)CC2)c1`?
Abeta yeast res: inactive; TDP-43 yeast inh: 12.6µM; FUS yeast rescue: inconclusive; Mito fusion yeast: inactive; aSyn rescue: inactive

What do the screens show for `N#Cc1cccc(C(=O)C(=O)N2CCC(c3ccccc3)CC2)c1`?
Abeta yeast res: inactive; TDP-43 yeast inh: inactive; FUS yeast rescue: inactive; aSyn rescue: inactive

Results for COc1ccc(-c2cn3c(n2)sc2cc(C(=O)NCCC4=CCCCC4)ccc23)cc1 ?
Abeta yeast res: inactive; TDP-43 yeast inh: inactive; FUS yeast rescue: inactive

What do the screens show for `CCC(=O)C1=C(c2ccc(Cl)cc2)N(C(=O)CC)n2c(C)nnc2S1`?
Abeta yeast res: inactive; TDP-43 yeast inh: inactive; FUS yeast rescue: inactive

What do the screens show for `CC1CCCN(c2nc(-c3ccccc3O)nc3ccccc23)C1` (stereo not drawn)?
Abeta yeast res: inactive; TDP-43 yeast inh: 20µM; FUS yeast rescue: inactive; aSyn rescue: inactive

How did Cc1csc2ncnc(N3CCN(C(=S)Nc4ccc(C(F)(F)F)cc4)CC3)c12 do in these assays?
Abeta yeast res: inactive; TDP-43 yeast inh: 13µM; FUS yeast rescue: inconclusive; Mito fusion yeast: inactive; aSyn rescue: inactive

How did COc1ccc(-n2cc(-c3ccccc3)c3c(NC4CCCC4)ncnc32)cc1 do in these assays?
Abeta yeast res: inactive; TDP-43 yeast inh: 22µM; FUS yeast rescue: inactive

What do the screens show for `COc1ccc2sc(-c3ccccc3OC)c(-c3ccc(O)cc3)c2c1`?
Abeta yeast res: inactive; TDP-43 yeast inh: inactive; FUS yeast rescue: inconclusive; Mito fusion yeast: inactive; aSyn rescue: inactive

How did Cc1ccc(NC(=O)c2cc(C)n(-c3cccc(C)c3)c2C)cc1 do in these assays?
Abeta yeast res: inactive; TDP-43 yeast inh: inconclusive; FUS yeast rescue: inactive; Mito fusion yeast: inconclusive; aSyn rescue: inactive

How did CC1(C(=O)Nc2ccc(Cl)c(Cl)c2)CCN1CCc1ccccc1 (stereo not drawn) do in these assays?
Abeta yeast res: inactive; TDP-43 yeast inh: inactive; FUS yeast rescue: inactive; aSyn rescue: inactive

Results for CCOc1ccc(S(=O)(=O)c2cn(Cc3ccc(C)cc3)c3ccc(OC)cc3c2=O)cc1 ?
Abeta yeast res: inactive; TDP-43 yeast inh: inactive; FUS yeast rescue: 16µM

Results for CCOC(=O)C1CCN(C(=O)c2nn(-c3ccc(OC)c(Cl)c3)c(=O)c3c2c2ccccc2n3C)CC1 ?
Abeta yeast res: inactive; TDP-43 yeast inh: inactive; FUS yeast rescue: inactive

What do the screens show for `CCc1ccc(S(=O)(=O)NCCc2csc(-c3ccccc3)n2)s1`?
Abeta yeast res: inactive; TDP-43 yeast inh: 14µM; FUS yeast rescue: inactive; Mito fusion yeast: inconclusive; aSyn rescue: inconclusive

What do the screens show for `COc1ccc(-n2c(SCC(=O)N3CCCCC3)nc(O)cc2=O)cc1`?
Abeta yeast res: inactive; TDP-43 yeast inh: inactive; FUS yeast rescue: 32µM; Mito fusion yeast: inactive; aSyn rescue: inactive

What do the screens show for `C[C@H](CO)N1C[C@H](C)[C@H](CN(C)S(=O)(=O)c2ccccc2)Oc2ccc(NC(=O)NC3CCCCC3)cc2CC1=O`?
Abeta yeast res: inactive; TDP-43 yeast inh: inactive; FUS yeast rescue: 22µM; aSyn rescue: inactive

Results for COc1cc(C(=O)Nc2ccc3[nH]c(=O)sc3c2)cc(OC)c1OC ?
Abeta yeast res: inactive; TDP-43 yeast inh: inactive; FUS yeast rescue: inactive

What do the screens show for `COc1cc2nc(N3CCCN(C)CC3)nc(N3CCN(C)CC3)c2cc1OC`?
aSyn rescue: inactive

How did COc1cc(C(Nc2ccc3c(c2)OCO3)C(=O)NC2CCCCC2)cc(OC)c1OC (stereo not drawn) do in these assays?
Abeta yeast res: inactive; TDP-43 yeast inh: inactive; FUS yeast rescue: 17.8µM; Mito fusion yeast: inactive; aSyn rescue: inactive

Results for COc1ccc(NC(=S)N(CCc2c(C)[nH]c3ccc(C)cc23)Cc2ccco2)cc1 ?
Abeta yeast res: inactive; TDP-43 yeast inh: inactive; FUS yeast rescue: inactive; Mito fusion yeast: inactive; aSyn rescue: inactive
